Measurements reported in PMC4336329 (PLoS ONE, 2015).
Screen size: about 310,000 compounds; about 14,000 (4.5%) showed an effect of 50% or more. Effects have a minus sign here. The sample holds strong results, similar compounds and a random draw of the others, so the mix is not that of the screen.

target: human ether-à-go-go-related gene (hERG) potassium channel (human, UniProt Q12809); experiment: primary screen, population patch clamp on CHO cells stably expressing hERG; higher = less effect of the substance
Sequence (Q12809 whole entry, looked up): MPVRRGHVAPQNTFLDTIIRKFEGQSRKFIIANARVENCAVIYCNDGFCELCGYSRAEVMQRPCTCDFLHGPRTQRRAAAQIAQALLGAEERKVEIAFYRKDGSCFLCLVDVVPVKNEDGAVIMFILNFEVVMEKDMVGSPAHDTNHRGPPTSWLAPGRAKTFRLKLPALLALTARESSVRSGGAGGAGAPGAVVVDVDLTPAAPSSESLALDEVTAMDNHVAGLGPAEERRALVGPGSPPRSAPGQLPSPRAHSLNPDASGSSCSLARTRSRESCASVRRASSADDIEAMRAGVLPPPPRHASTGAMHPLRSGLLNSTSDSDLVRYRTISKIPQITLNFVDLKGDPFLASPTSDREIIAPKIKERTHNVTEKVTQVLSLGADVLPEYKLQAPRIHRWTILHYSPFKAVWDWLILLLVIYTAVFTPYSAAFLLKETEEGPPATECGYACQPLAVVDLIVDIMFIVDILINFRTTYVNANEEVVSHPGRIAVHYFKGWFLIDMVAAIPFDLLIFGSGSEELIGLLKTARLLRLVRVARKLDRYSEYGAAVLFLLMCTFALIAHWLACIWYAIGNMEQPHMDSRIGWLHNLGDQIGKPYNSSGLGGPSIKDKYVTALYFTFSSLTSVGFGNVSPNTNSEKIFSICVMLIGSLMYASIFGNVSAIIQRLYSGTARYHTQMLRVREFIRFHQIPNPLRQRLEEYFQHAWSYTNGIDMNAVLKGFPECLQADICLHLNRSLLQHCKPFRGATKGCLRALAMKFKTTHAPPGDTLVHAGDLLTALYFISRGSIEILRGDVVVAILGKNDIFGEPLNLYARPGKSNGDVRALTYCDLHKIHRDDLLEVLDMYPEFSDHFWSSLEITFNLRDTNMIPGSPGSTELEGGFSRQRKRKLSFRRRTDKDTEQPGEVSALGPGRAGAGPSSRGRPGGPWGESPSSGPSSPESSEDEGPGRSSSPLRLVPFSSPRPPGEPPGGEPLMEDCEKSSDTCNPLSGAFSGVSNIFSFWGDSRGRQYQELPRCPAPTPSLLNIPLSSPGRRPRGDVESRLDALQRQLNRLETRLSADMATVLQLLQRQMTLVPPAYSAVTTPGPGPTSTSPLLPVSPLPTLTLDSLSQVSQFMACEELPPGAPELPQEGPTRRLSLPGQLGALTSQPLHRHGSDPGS
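Further: peak tail current of the secondary pulse compared with the same well before compound.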

Row | Compound | hERG current change (%, negative = inhibition) at 10uM [%]
1 | NC1=NC(=O)C(CC(=O)c2ccc(Cl)cc2)S1 (stereo not shown) | 1.23
2 | CCN1CCN(CCNC(=O)C2CCCN(Cc3nc(-c4cccc(Cl)c4)oc3C)C2)CC1 (stereo not shown) | -6.73
3 | CCc1cc(=O)oc2cc(C)cc(OCc3nn[nH]n3)c12 | -5.99
4 | COc1ccc(OC)c(-n2c(CNC3CCN(Cc4ccccc4)CC3)nc3ccccc3c2=O)c1 | -76.6
5 | CCc1cc(=O)oc2c(CNC(Cc3ccccc3)C(=O)O)c(O)ccc12 (stereo not shown) | 9.3
6 | O=C1CC2(CCN(C(=O)c3c(F)cccc3Cl)CC2)Oc2ccccc21 | -41.2
7 | COc1ccc(-n2c(=O)c3ccccc3n(CC(=O)c3ccccc3)c2=O)cc1OC | -1.32
8 | O=C1CSC(c2ccc(F)cc2)N1c1nc2ccccc2s1 (stereo not shown) | -20.8
9 | Cl.OCCN1CCN(CC/C=C2/c3ccccc3Sc3ccc(C(F)(F)F)cc32)CC1 | -47.1
10 | Cl.c1ccc(N2CCCCC2)c(NC2=NCCC2)c1 | -15.5
11 | CN(C)C1(CNC(=O)c2ccc(Cl)c(S(=O)(=O)NCc3ccco3)c2)CCCCC1 | -37.3
12 | CCCNS(=O)(=O)c1ccc(OCC(=O)N2CCN(Cc3ccc4c(c3)OCO4)CC2)c(C)c1 | -61.6
13 | O=C(CSc1nc(=O)n(CCCN2CCOCC2)c2c1CCCC2)Nc1ccc(Cl)cc1 | -77.7
14 | CCOCCCNC(=O)COc1ccc(OC)cc1 | 13.2
15 | CC(C)(C)c1cc(-c2n[nH]c(=S)n2-c2ccc(Cl)cc2)n[nH]1 | 17.3
16 | CCc1ccc(NC(=O)CSc2nc(=O)n(CCN(C)C)c3c2CCCC3)cc1 | -24.2
17 | CCc1nc(SCc2ccccc2C#N)n[nH]1 | 13.4
18 | COc1cc2c(C)nc(C)c(C#N)c2cc1OC.Cl | -5.92
19 | CCN(CC)CC(=O)Nc1ccc(C)cc1C(=O)c1ccccc1 | -19.5
20 | O=C(C1=C[C@@H](c2ccc(C(F)(F)F)cc2)C[C@@H](OCCCCO)O1)N1CCOCC1 | -3.65
21 | CC(C)N1CCN(C(=O)c2ccc([N+](=O)[O-])cc2)CC1 | -39.8
22 | O=C(COc1ccc(Cl)cc1)NCc1ccccc1 | -10.4
23 | COCCCN(C(=S)Nc1cc(Cl)cc(Cl)c1)C(C)c1ccccn1 (stereo not shown) | -38.8
24 | COc1ccc(CCNC(=O)C(=O)NCC2OCCN2S(=O)(=O)c2ccc(OC)cc2)cc1 (stereo not shown) | -47.3
25 | COCCN=c1scc(-c2cccs2)n1/N=C/c1ccc(O)c(O)c1O | 6.24

Row | Compound | hERG current change (%, negative = inhibition) at 10uM [%]
26 | CSc1sc(-c2n[nH]c(=S)n2C)c2c1C=CCC2 | -56.8
27 | Cc1cc2ccccn2c1C(=O)c1ccc(NN)c([N+](=O)[O-])c1 | -6.4
28 | CCOC(=O)N1CCC(NC(=O)c2oc3c(F)cccc3c2C)CC1 | -15.4
29 | COc1ccc(CCN(C)C2CCCN(C(=O)Cn3cccn3)C2)cc1OC (stereo not shown) | -6.28
30 | COC(=O)C1=C(c2c(C)noc2C)C[C@@H]2CC[C@H]1N2C(=O)NCCNC(C)=O | 22.2
31 | Cl.Nc1nonc1C(=O)NCCNCc1cc(Br)ccc1OCc1ccc(F)cc1 | -38.2
32 | CCN(C(=S)Nc1ccc(OC(F)F)cc1)C1CCCCC1 | -22.8
33 | COc1ccc(C2C(C(=O)N3CCCC3)CC(=O)N2c2ccc(OC)cc2)cc1 (stereo not shown) | 0.91
34 | Cc1ccnc(Nc2nc3ccccc3s2)n1 | -4.71
35 | CC(C)CC(C(=O)N1CCc2ccccc2C1)N1C(=O)c2ccccc2C1=O (stereo not shown) | -50.3
36 | C/C(N)=C(/C#N)C(=O)COC(=O)CC1CCCC1 | -2.15
37 | CCn1c(=O)[nH]c(=O)c2c(N)c(C(=O)c3cc(F)ccc3F)sc21 | -57.4
38 | COc1cc(CN2CCN(Cc3cn(C)c4ccccc34)CC2CCO)cc(OC)c1 (stereo not shown) | -43.7
39 | CSc1ccc(CN2CCC(n3nccc3NC(=O)c3ccccc3C)CC2)cc1 | -75
40 | C=CCn1c(SCC(=O)Nc2sccc2C(N)=O)nc2sc(CC)cc2c1=O | -1.95
41 | CC(=O)c1ccc(NC(=S)N(CCCN(C)C)Cc2ccccc2)cc1 | -53.3
42 | CCn1ccnc1CN(C)Cc1c(C(=O)N2C[C@@H](C)O[C@@H](C)C2)nc2ccc(Cl)cn12 | 11.6
43 | O=C(COc1ccc(Cl)cc1)Nc1cccc(-c2ccc3nncn3n2)c1 | -51.9
44 | Cc1sc(NC(=O)c2ccccc2F)c(CN2CCCCC2C)c1C (stereo not shown) | -7.58
45 | CCOc1ccc(CN2CCN(Cc3cccc4c3OCO4)CC2CCO)cc1 (stereo not shown) | -77.4
46 | CCCc1nnc(NC(=O)CN2CCN(C)CC2)s1.Cl | -1.91
47 | COc1ccc(Cl)cc1NC(=O)CN1CCC(n2nnc3ccccc32)CC1 | -10.4
48 | S=C(NCc1ccc(Cl)cc1)NC1CCN(Cc2ccccc2)CC1 | -41.8
49 | COc1cc(/C=N/NC(=O)[C@H](Cc2c[nH]c3ccccc23)NC(=O)OCC(C)C)cc([N+](=O)[O-])c1O | 10.3
